According to PubChem BioAssay AID488969 (Vanderbilt High Throughput Screening Facility, 2010):
Over roughly 110,000 compounds, “z-score” has its median near -0.1; the highest 2% begin near 2. For the sample, the highest values were picked, then their nearest neighbours and some compounds at random. Activity calls are given as the source filed them.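 How the source made its calls: active means z-score in the third read window above 3 or below -3; inactive means the rest.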

Biological target: Metabotropic glutamate receptor 8 (Rattus norvegicus) (UniProt P70579)
Experiment: rat mGluR8 modulators via GIRK flux, primary screen, cell-based, thallium flux, HTS (AID 488969)
Details: HEK293 rat mGluR8, GIRK (G protein-gated inwardly rectifying potassium channel) thallium flux, FluoZin2; at 10 µM; stronger effect = higher value; submaximal glutamate (EC20) added with thallium

Metabotropic glutamate receptor 8 (Rattus norvegicus), sequence (P70579 whole entry, looked up): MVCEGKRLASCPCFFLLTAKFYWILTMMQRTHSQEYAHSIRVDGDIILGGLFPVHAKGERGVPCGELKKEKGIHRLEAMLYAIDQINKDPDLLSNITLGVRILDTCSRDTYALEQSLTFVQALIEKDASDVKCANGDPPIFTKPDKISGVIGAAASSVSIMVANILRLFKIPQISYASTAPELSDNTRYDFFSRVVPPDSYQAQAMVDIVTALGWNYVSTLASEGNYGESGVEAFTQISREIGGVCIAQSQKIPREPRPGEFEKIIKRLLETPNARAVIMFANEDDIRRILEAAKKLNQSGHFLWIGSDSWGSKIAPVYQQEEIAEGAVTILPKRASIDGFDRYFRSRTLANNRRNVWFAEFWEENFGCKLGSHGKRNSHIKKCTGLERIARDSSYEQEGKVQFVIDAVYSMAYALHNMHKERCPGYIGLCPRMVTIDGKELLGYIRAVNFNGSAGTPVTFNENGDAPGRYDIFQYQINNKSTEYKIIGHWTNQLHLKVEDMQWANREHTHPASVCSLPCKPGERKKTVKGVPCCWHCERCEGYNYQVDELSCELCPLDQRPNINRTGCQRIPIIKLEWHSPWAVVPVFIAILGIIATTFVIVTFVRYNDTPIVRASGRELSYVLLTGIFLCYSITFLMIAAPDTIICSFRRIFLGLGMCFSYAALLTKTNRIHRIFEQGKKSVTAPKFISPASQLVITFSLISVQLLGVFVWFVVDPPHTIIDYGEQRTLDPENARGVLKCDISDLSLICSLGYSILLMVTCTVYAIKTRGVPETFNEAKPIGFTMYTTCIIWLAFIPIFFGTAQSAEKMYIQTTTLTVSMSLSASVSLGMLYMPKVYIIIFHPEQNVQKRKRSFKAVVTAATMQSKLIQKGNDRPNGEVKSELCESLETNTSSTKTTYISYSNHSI

Compound	z-score
c1ccc(-c2oc3ncnc(NCCCn4ccnc4)c3c2-c2ccccc2)cc1	0.609
COc1ccc(/C(C)=C2/SC(=S)N(CCC(=O)O)C2=O)cc1	-0.343
CC1CCCCN1CC(=O)NC(=O)NCc1ccccc1 (stereo unspecified)	-0.261
Cc1cc(/C=N\NC(=O)CC(=O)NC2CCCCC2)c(C)n1-c1cccc(Cl)c1Cl	-0.438
C=CCNC(=O)c1onc(CSc2ccccc2F)c1C(=O)O	-0.015
CCOC(=O)CSC1=Nc2ccccc2C2=NC(CC(=O)NCc3ccc(OC)cc3)C(=O)N12 (stereo unspecified)	0.556
Cc1nn(C)cc1CNC(=O)Nc1cccc(Cl)c1	0.0377
COC(=O)c1ccccc1NC(=S)NC(=O)c1ccccc1C	1.1
O=C(CCNC(=O)c1ccccc1Cl)Nc1cccc(C(F)(F)F)c1	-0.204
N#CC1=C(S)N=C(N)C(c2nc(-c3ccccc3)cs2)C12CCCC2 (stereo unspecified)	0.271
S=c1[nH]nc(-c2ccc3ccccc3n2)o1	-0.153
CC1(C)Cc2c(sc3[nH]c(=S)n(Cc4ccco4)c(=O)c23)CO1	8.31 (active)
O=C(NCCc1ccncc1)C12CC3CC(CC(C3)C1)C2	0.467
CCOC(=O)CN1C(=O)C(C)(C)Oc2ccc(C(=O)NC(C)(C)CC)cc21	0.0354
CC(=O)CC1(O)C(=O)N(Cc2ccccc2)c2ccccc21 (stereo unspecified)	0.034
CN1CCC(C2(O)c3ccccc3CSc3sccc32)CC1 (stereo unspecified)	2.02
CCOc1ccc(N2C(=O)/C(=C/c3cc(OC)c(OC)c(OC)c3)N(CC(=O)OC)C2=S)cc1	14.1 (active)
O=C(Nc1ccc(Cc2ccncc2)cc1)C1CCC(N2C(=O)C3C4C=CC(C5CC45)C3C2=O)CC1 (stereo unspecified)	-0.424
O=C(NC(=S)N(Cc1ccccc1)Cc1ccccc1)c1ccccc1F	-1.15

Compound	z-score
CC(/C=N/NC(=O)c1ccncc1)=C\c1ccc(C(C)C)cc1	-0.0873
COc1ccc(-c2nnnn2C)cc1S(=O)(=O)NCCc1ccccc1	1.29
O=C(NC(=S)N1CCCc2ccccc21)c1ccccc1	4.54 (active)
CN(C)S(=O)(=O)N1CCN(S(=O)(=O)c2ccccc2)CC1	-0.177
CCCn1c(=S)[nH]c2cc(C(=O)N3CCc4ccccc43)ccc2c1=O	1.07
COc1cccc(C(=O)N2CCN(S(=O)(=O)Cc3ccccc3)CC2)c1OC	1.15
O=C(NC(=S)NCC1CCCO1)c1ccc([N+](=O)[O-])cc1 (stereo unspecified)	-0.067
CC1(C)CN=C(N2CCN(c3ncnc4sc5c(c34)CCCC5)CC2)S1	5.02 (active)
S=C(N/N=C1\C2CN3CCN(C2)CC1(c1ccccc1)C3)Nc1ccccc1	0.425
S=c1[nH]nc(-c2ccco2)n1/N=C/c1ccc(Cl)cc1	-0.0483
O=C(Nc1ccc(N2CCCC2)c(Cl)c1)c1ccc2c(c1)OCCO2	2.58
Cc1cc(C)n2nc(SCC(=O)N3CCc4ccccc43)nc2n1	0.255
Brc1ccccc1-c1nnc2sc(Cc3ccccc3)nn12	-2.32
COc1ccc(OCC(O)CN(C2CCCCC2)C2CCCCC2)cc1 (stereo unspecified)	0.744
O=C(Cn1cnc2c(nnn2-c2ccc(F)cc2)c1=O)NCc1ccco1	-0.127
CCC(=O)Nc1ccc(-c2csc(NNC(C)=O)n2)cc1	-0.182
COCc1nnc(NC(=O)c2ccco2)s1	0.76
Cc1cccc(-n2c(-c3csc(C)c3)n[nH]c2=S)c1	0.189
CC(C)n1c(NCCc2ccccc2)nc2c1c(=O)n(C)c(=O)n2C	2.39

Compound	z-score
Cc1ccc(C)c(S(=O)(=O)N2C(=S)NC(=O)C2C(C)C)c1 (stereo unspecified)	0.0469
CC(=O)N1CCN(S(=O)(=O)c2cccc(C(=O)NC3CCCc4ccccc43)c2)CC1 (stereo unspecified)	0.0317
Cc1cccc(NC(=S)NC(=O)CCc2ccccc2)c1C	0.747
CCCc1nc2oc3c(NCCN(C)C)ncnc3c2c2c1CCCC2	0.466
Cc1ccc(S(=O)(=O)NCC(C)NS(C)(=O)=O)cc1 (stereo unspecified)	-0.186
O=C1CC(C(=O)Nc2ccccc2)C2(CCCCC2)O1 (stereo unspecified)	-0.333
CC(C)COP(=O)(OCC(C)C)C(O)c1ccc(F)cc1 (stereo unspecified)	0.263
S=c1nc(-c2ccccc2)oc2c1CCCC2	-0.0866
CC(=O)c1c(C)[nH]c(C(=O)CSc2ncnc3sc(-c4ccccc4)cc23)c1C	5.38 (active)
c1ccc(-c2cn3nc(-c4ccccc4)c(-c4ccccc4)nc3n2)cc1	-1.03
CCCCn1nnc(NC(=S)NC(=O)c2cccs2)n1	0.0688
O=C(Nc1nnc(CSCc2ccc(F)cc2)s1)c1cccc([N+](=O)[O-])c1	-0.37
COc1ccc(C(=O)N/N=C/c2cccc3cccnc23)cc1	-0.417
COc1cc(C(=S)N2CCCCC2)ccc1O	0.0785
Cc1ccc(/C=N/n2c(-c3cccs3)n[nH]c2=S)cc1	10 (active)
O=C(CS(=O)CC(=O)N(c1ccccc1)C(C(=O)NC1CCCCC1)c1ccco1)Nc1ccc(F)cc1 (stereo unspecified)	-0.245
Cn1ncc2cc(NC(=S)NC(=O)c3ccccc3)ccc21	2.21
CCOC(=O)CN1C(=O)C(C)(C)Oc2ccc(C(=O)Nc3ccccc3OC)cc21	2.42
